Assay outcomes from PubChem.
OPRM1-OPRD1 inv = mu-delta opioid heterodimer inverse agonism; P35372+P41143; cell-based MOR-DOR heterodimer luminescence; inhibition, % at 9.3 µM; 0.21% of 340,000 active; in the data active means inhibition above about 22%, passing the limit was not always enough;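 further: 0% = cells with DMSO and 100% = wells without cells with DMSO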
HTR5A ag = counter-screen for OPRM1-OPRD1 agonists: human HTR5A agonism; P47898; HTR5A agonist assay, luminescence, cell-based; activation, % at 9.3 µM; 0.61% of 340,000 active; AID 504692; in the data active means activation mostly above about 9.5%, no sharp cut-off; inactive means mostly below about 7.6%;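 further: 0% = cells with vehicle only and 100% = reference agonist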
Target sequence (P47898 whole entry, looked up): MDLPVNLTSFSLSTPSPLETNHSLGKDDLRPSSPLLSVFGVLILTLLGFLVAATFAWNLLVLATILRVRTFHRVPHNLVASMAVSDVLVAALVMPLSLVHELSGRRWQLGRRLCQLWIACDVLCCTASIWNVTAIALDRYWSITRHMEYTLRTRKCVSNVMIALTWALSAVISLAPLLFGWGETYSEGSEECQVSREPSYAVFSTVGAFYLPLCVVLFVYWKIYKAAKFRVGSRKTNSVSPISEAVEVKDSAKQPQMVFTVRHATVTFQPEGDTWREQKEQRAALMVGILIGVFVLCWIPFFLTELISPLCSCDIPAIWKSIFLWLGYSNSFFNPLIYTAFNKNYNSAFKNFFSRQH
OPRM1-OPRD1 ag = agonists of human mu-delta opioid receptor heterodimerization; P35372+P41143; cells, OPRM1-OPRD1 heterodimerization, luminescence; activation, % at 9.3 µM; 0.3% of 340,000 active; AID 504326;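 further: 0% = vehicle-treated cells and 100% = reference agonist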
HTR5A inv ag = inverse agonist of human HTR5A in OPRM1-OPRD1 counter-screen. AID 504634. P47898. 0.083% of 340,000 active. HTR5A cell line, luminescence, inverse agonism. inhibition, % at 9.3 µM; in the data active means inhibition mostly above about 23%, no sharp cut-off; inactive means mostly below about 18%;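 further: 0% = cells with DMSO and 100% = no-cell wells with DMSO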
MOR-DOR ag conf = confirmation of human OPRM1-OPRD1 heterodimerization agonists | cells, MOR-DOR heterodimerization, luminescence complementation | shares compounds with OPRM1-OPRD1 ag | activation, % at 9.3 µM | 45% of 830 active;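 further: 0% = vehicle-treated cells and 100% = reference agonist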
HTR5A ag counter = counter-screen for OPRM1-OPRD1 agonists: human HTR5A agonism; shares compounds with OPRM1-OPRD1 ag; HTR5A agonist counterscreen, cell luminescence; activation, % at 9.3 µM; 8% of 830 active; in the data active means activation above about 17%;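 further: 0% = vehicle-treated cells and 100% = reference agonist response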
Numbers without * were called inactive. A selection: hits, their analogues and other compounds. The true share with any hit is near 1.1%. Unless noted, no stated cut-off is given here; in the data, active means activation above about 18%; inactive means the rest.

Results for COc1ccc(-n2nnnc2SCC(=O)c2cccc(OC)c2)cc1 ?
OPRM1-OPRD1 inv: 1; HTR5A ag: -1; OPRM1-OPRD1 ag: 0; HTR5A inv ag: 14

Results for COC(=O)c1ccc(C(=S)NCC2(N(C)C)CCCCC2)cc1 ?
OPRM1-OPRD1 inv: -199; HTR5A ag: 6; OPRM1-OPRD1 ag: 37*; HTR5A inv ag: -16; MOR-DOR ag conf: 3; HTR5A ag counter: 70*

Results for CN(/N=C/Cc1nnnn1-c1ccc(Cl)cc1)c1ccccc1 ?
OPRM1-OPRD1 inv: 10; HTR5A ag: 4; OPRM1-OPRD1 ag: -2; HTR5A inv ag: -1

How did Nc1c(Cl)ncnc1N/N=C/c1ccnc2ccccc12 do in these assays?
OPRM1-OPRD1 inv: 2; HTR5A ag: -3; OPRM1-OPRD1 ag: 0; HTR5A inv ag: -5

What do the screens show for `Cc1ccc(C)c(-n2cc(CNCCCn3cccn3)c(-c3ccccc3)n2)c1`?
OPRM1-OPRD1 inv: inactive; HTR5A ag: -8; OPRM1-OPRD1 ag: 243*; HTR5A inv ag: 5; MOR-DOR ag conf: 218*; HTR5A ag counter: -1

Results for CN(C)C(CNC(=O)c1cccc(S(=O)(=O)N(C)C)c1)c1ccccc1 (stereo not drawn) ?
OPRM1-OPRD1 inv: -178; HTR5A ag: 4; OPRM1-OPRD1 ag: 33*; HTR5A inv ag: -15; MOR-DOR ag conf: 2; HTR5A ag counter: 26*

Results for O=C(Nc1ccc2c(c1)CCC2)c1ccc(Cl)nc1 ?
OPRM1-OPRD1 inv: -11; HTR5A ag: 2; OPRM1-OPRD1 ag: 2; HTR5A inv ag: -4

What do the screens show for `COc1cc(OC)cc(C(=O)OCC(=O)NC(c2ccccc2)c2ccccc2)c1`?
OPRM1-OPRD1 inv: -61; HTR5A ag: 8; OPRM1-OPRD1 ag: 15; HTR5A inv ag: -21

What do the screens show for `CCOC(=O)Nc1cccc2c1-c1ccc([N+](=O)[O-])cc1C2=O`?
OPRM1-OPRD1 inv: -3; HTR5A ag: -4; OPRM1-OPRD1 ag: 1; HTR5A inv ag: 14

Results for COc1ccccc1OCC(=O)Nc1ccc(Cl)cc1 ?
OPRM1-OPRD1 inv: 0; HTR5A ag: -3; OPRM1-OPRD1 ag: 0; HTR5A inv ag: 7

How did CCOc1ccc2c(C)nc(NC3=NC(C)(C)C=C(C)N3)nc2c1 do in these assays?
OPRM1-OPRD1 inv: inactive; HTR5A ag: -3; OPRM1-OPRD1 ag: 170*; HTR5A inv ag: -2; MOR-DOR ag conf: 2; HTR5A ag counter: 1

Results for Cc1ccc(NC(=O)Nc2cc(Cl)ccc2C2COC(=O)C2=N)cc1 (stereo not drawn) ?
OPRM1-OPRD1 inv: -119; HTR5A ag: 1; OPRM1-OPRD1 ag: 23*; HTR5A inv ag: -4; MOR-DOR ag conf: 5; HTR5A ag counter: 39*

What do the screens show for `COC(=O)C1=C(C)N(c2ccc(OC)c(OC)c2)C(=O)/C1=C\c1ccco1`?
OPRM1-OPRD1 inv: 8; HTR5A ag: 0; OPRM1-OPRD1 ag: -1; HTR5A inv ag: -7

What do the screens show for `Cc1ccc(-c2csc3ncnc(-n4nnc5ccccc54)c23)cc1`?
OPRM1-OPRD1 inv: -122; HTR5A ag: 9; OPRM1-OPRD1 ag: 23*; HTR5A inv ag: 0; MOR-DOR ag conf: 2; HTR5A ag counter: 0

How did c1ccc(CN2CCN(c3ncnc4c3[nH]c3ccccc34)CC2)cc1 do in these assays?
OPRM1-OPRD1 inv: -30; HTR5A ag: 1; OPRM1-OPRD1 ag: 5; HTR5A inv ag: 15

Results for Cc1ccc(-c2nn(-c3cccc(F)c3)cc2CN2CCN(c3ccccn3)CC2)o1 ?
OPRM1-OPRD1 inv: -195; HTR5A ag: 6; OPRM1-OPRD1 ag: 37*; HTR5A inv ag: 24; MOR-DOR ag conf: -5; HTR5A ag counter: 1

What do the screens show for `CC(COc1ccccc1)N1CCC(CO)(CCc2ccccc2)CC1` (stereo not drawn)?
OPRM1-OPRD1 inv: inactive; HTR5A ag: 2; OPRM1-OPRD1 ag: 176*; HTR5A inv ag: -6; MOR-DOR ag conf: 0; HTR5A ag counter: 0

What do the screens show for `Cc1cc(NC(=O)CSc2ccc(-c3nc4cc(C)c(C)cc4[nH]3)cn2)no1`?
OPRM1-OPRD1 inv: -106; HTR5A ag: 4; OPRM1-OPRD1 ag: 20*; HTR5A inv ag: -12; MOR-DOR ag conf: 1; HTR5A ag counter: 12

How did O=C(Nc1ccc(Cl)c(C(F)(F)F)c1)N1CCCC(O)C1 (stereo not drawn) do in these assays?
OPRM1-OPRD1 inv: 3; HTR5A ag: 2; OPRM1-OPRD1 ag: 0; HTR5A inv ag: 7
